These results are taken from PubChem BioAssay (Tox21).

Results filed as inconclusive are left out. Where a call stands in place of a potency, no number is given. Values without a mark were called inactive. Activity calls are given as the source filed them. The call rests on the fitted dose curve; in most records, active means well fitted activation curve with a large enough effect; inconclusive means small, poorly fitted or top-dose-only effect; inactive means flat fitted curve, though single readings scatter. Residues, ends and D or L forms follow the SMILES beside them.

The test is described as follows: qHTS assay to identify small molecule phospholipidosis (PLD) inducers (AID 1259344). The conditions noted are these: HepG2 phospholipidosis, LipidTOX Red imaging, 24 h; series mostly up to 38.3 µM. The text has this:
National Center for Advancing Translational Sciences [NCATS]
Drug-induced Phospholipidosis (PLD) caused by cationic amphiphilic drugs is characterized by the appearance of unicentric or multicentric-lamellar bodies when viewed under electron microscope. Electron microscopy is the gold standard method for PLD detection, however, this method is time-consuming and labor intensive, making it unsuitable for evaluating a large set of compounds. A cell-based phospholipidosis assay has been developed using the LipidTox reagent in HepG2 cells and miniaturized into a 1536-well plate format. Drug induced phospholipid accumulation is stained with the LipidTox dyes in red color which then is determined using an automated high content screening system.
HepG2 cells are dispensed at 900 cells/3 uL/well into Collagen I-coated 1536-well black-wall/clear-bottom assay plates (Greiner Bio-One, Monroe, NC) using the Multidrop Combi 8 channel dispenser (Thermo Fisher, Waltham, MA, USA). The assay plates are incubated at 37 C for 4 hours to allow the cell attachment. 3 uL of 1:500 LipidTOX Red dye is added using the dispenser, and then 23 nL compounds are added via a Wako Pintool station (Wako Automation, San Diego, CA). Amiodarone, a known PLD inducer, was used as a positive control and DMSO was used as a negative control. The assay plates were then incubated at 37 C for 24 hours.
For fixations, 4 uL of 8% paraformaldehyde fixative solution containing 10 ug/mL Hoechst 33342 in Dulbecco's phosphate-buffered saline (DPBS) is added using a Kalypsys washer/dispenser (Kalypsys, San Diego, CA, USA). After incubation at room temperature for 30 min, the assay plates are washed once with DPBS using a Kalypsys washer/dispenser. The assay plates are then sealed and stored at 4 C before imaging. The fluorescence intensities (595 nm excitation, 615 nm emission for LipidTOX; 352 nm excitation, 461 nm emission for Hoechst 33342) are measured using an ImageXpress Micro Widefield High Content Screening System (Molecular Devices, Sunnyvale, CA, USA) with a 20x Plan Fluor objective. Images are acquired for one site in each well and analyzed with the MetaXpress software (Molecular Devices) using the Transfluor module. Several algorithmic outputs, such as pit count per well, pit count per cell, pit integrated intensity per well, and pit integrated intensity per cell, are used for quantitative image analysis for PLD.
With `O=S(=O)(O)O`, the Potency entry is “inactive”.

For the compound `C=CC1=C(C(=O)O)N2C(=O)[C@@H](NC(=O)/C(=N/OCC(=O)O)c3csc(N)n3)[C@H]2SC1` (stereo in doubt), the Potency result is “inactive”.

As to `CCCCCCCCCCCCCCCC[n+]1ccccc1`, the Potency result was “inactive”.

As to `CN1CC[C@H](c2c(O)cc(O)c3c(=O)cc(-c4ccccc4Cl)oc23)[C@H](O)C1`, the Potency result was “inactive”.

In the case of `O=C1CC[C@@H](C(=O)N[C@H]2C[C@@H]2c2ccccc2)N1`, the Potency result was “inactive”.

On to `CCCCCCCC[N+](C)(C)CCCCCCCC`, for which the Potency result is “inactive”.

On to `Nc1cc(Cl)c(NC2=NCCN2)c(Cl)c1`, for which the Potency result was “inactive”.

Take `Cc1ncc(C[n+]2csc(CCO)c2C)c(N)n1`: the Potency result was “inactive”.

For `C[Se]CC[C@H](N)C(=O)O`, the Potency result is “inactive”.

Turning to `CC(=O)OCC(=O)[C@@]1(O)CC[C@H]2[C@@H]3C[C@H](C)C4=CC(=O)C=C[C@]4(C)[C@H]3[C@@H](O)C[C@@]21C`, the Potency entry is “inactive”.

On to `O=C(O)c1cc(O)c2c(c1)[C@H]([C@H]1c3cc(C(=O)O)cc(O)c3C(=O)c3c(O[C@@H]4O[C@H](CO)[C@@H](O)[C@H](O)[C@H]4O)cccc31)c1cccc(O[C@@H]3O[C@H](CO)[C@@H](O)[C@H](O)[C@H]3O)c1C2=O`, for which the Potency entry is “inactive”.

On to `C[C@@H]1O[C@@H](OC[C@H]2O[C@@H](Oc3c(-c4ccc(OCCO)c(OCCO)c4)oc4cc(OCCO)cc(O)c4c3=O)[C@H](O)[C@@H](O)[C@@H]2O)[C@H](O)[C@H](O)[C@H]1O`, for which the Potency result is “inactive”.

Turning to `NCCCC(=O)O`, the Potency entry is “inactive”.

For the compound `N[C@H](CO)C(=O)O`, the Potency result was “inactive”.

Consider `CCCCCCCCCCCCCCCCCCOCC(COP(=O)([O-])OCC[N+](C)(C)C)OC` (stereo not given), for which the Potency entry was “inactive”.

Take `CC[C@@]1([C@@H]2O[C@@H]([C@H]3O[C@@](O)(CO)[C@H](C)C[C@@H]3C)C[C@@H]2C)CC[C@H]([C@]2(C)CC[C@]3(C[C@H](O)[C@@H](C)[C@@H]([C@@H](C)[C@@H](OC)[C@H](C)C(=O)O)O3)O2)O1` (stereo in doubt): the Potency entry was “inactive”.

`CO[C@H]1C[C@@H]2CC[C@@H](C)[C@@](O)(O2)C(=O)C(=O)N2CCCC[C@H]2C(=O)O[C@H]([C@H](C)C[C@@H]2CC[C@@H](O)[C@H](OC)C2)CC(=O)[C@H](C)C=C(C)[C@@H](O)[C@@H](OC)C(=O)[C@H](C)C[C@H](C)/C=C/C=CC=C1C`: the Potency entry is “inactive”.

As to `CO/N=C(\C(=O)N[C@@H]1C(=O)N2C(C(=O)[O-])=C(C[n+]3cccc4c3CCC4)CS[C@H]12)c1csc(N)n1`, the Potency result is “inactive”.

As for `O=[N+]([O-])c1ccc(O)c2ncccc12`, the Potency entry is “inactive”.

For `CC(=O)Oc1cc(C(F)(F)F)ccc1C(=O)O`, the Potency entry is “inactive”.

Consider `C[S+](CC[C@H](N)C(=O)O)C[C@H]1O[C@@H](n2cnc3c(N)ncnc32)[C@H](O)[C@@H]1O` (stereo not given in full), for which the Potency entry was “inactive”.

As for `CSCCC(N)C(=O)O` (stereo not given), the Potency entry is “inactive”.

`CC(C)NCC1CCc2cc(CO)c([N+](=O)[O-])cc2N1` (stereo not given): the Potency entry is “inactive”.

For `CCc1ncnc2cc(OC)c(OC)cc12`, the Potency entry was “inactive”.

Turning to `O=S(=O)(O)CC(S)CS` (stereo not given), the Potency entry is “inactive”.

On to `CC(C)(C)c1ccc2c(S(=O)(=O)O)c(C(C)(C)C)ccc2c1`, for which the Potency entry is “inactive”.

Regarding `Cc1onc(-c2c(F)cccc2Cl)c1C(=O)N[C@@H]1C(=O)N2[C@@H]1SC(C)(C)[C@@H]2C(=O)O`, the Potency entry is “inactive”.

Turning to `C/C=C/C1=C(C(=O)O)N2C(=O)[C@@H](NC(=O)[C@H](N)c3ccc(O)cc3)[C@H]2SC1`, the Potency entry is “inactive”.

Take `CCN(CC)CCNC(=O)c1ccc(NS(C)(=O)=O)cc1`: the PLD induction was -0.241% [at 7.66 µM].

With `CC(C)[C@H](NC(=O)[C@H](CC(=O)O)NC(=O)[C@H](CCCCN)NC(=O)[C@@H](N)CCCN=C(N)N)C(=O)N[C@@H](Cc1ccc(O)cc1)C(=O)O` (H-RKDVY-OH), the Potency result was “inactive”.

For the compound `CC1(C)S[C@@H]2[C@H](NC(=O)[C@H](N)c3ccc(O)cc3)C(=O)N2[C@H]1C(=O)O`, the Potency result is “inactive”.

Turning to `O=C[C@H](O)[C@@H](O)[C@@H](O)[C@H](O)CO`, the Potency entry is “inactive”.

On to `O=C(O)CCCC/C=C(\c1ccccc1)c1cccnc1`, for which the Potency entry was “inactive”.

Turning to `O=C(O)c1ccccc1[O-].O=C(O)c1ccccc1[O-].[Zn+2]`, the Potency entry was “inactive”.

`O.O.O.O.O.O.O.O=S(=O)([O-])[O-].[Co+2]`: the Potency result is “inactive”.

As to `CNC(=O)C[C@@H](N)C(=O)N[C@@H](C(=O)N[C@@H]1C(=O)N2[C@@H]1SC(C)(C)[C@@H]2C(=O)O)c1ccc(O)cc1`, the Potency entry is “inactive”.

For `CC(C)=CCC/C(C)=C/CC/C(C)=C/CC/C=C(\C)CC/C=C(\C)CCC=C(C)C`, the Potency entry was “inactive”.

Regarding `O=C(O)COc1ccc(C(=O)c2cccs2)c(Cl)c1Cl`, the Potency result is “inactive”.

In the case of `CC(C)CCC[C@@H](C)[C@H]1CC[C@H]2[C@@H]3CC[C@@H]4C[C@H](O)CC[C@]4(C)[C@H]3CC[C@]12C`, the Potency entry is “inactive”.

Turning to `O=C(O)COc1ccccc1/C=N/NC(=O)c1ccncc1`, the Potency entry is “inactive”.
